The record followed here is PubChem BioAssay (NCATS).

Molecules are shown by their SMILES. Records with an inconclusive call do not appear. Where a call stands in place of a potency, no number is given. Activity calls are given as the source filed them. Calls follow the shape of the dose curve; as a rule, active = well fitted inhibition curve with a large enough effect; inconclusive = small, poorly fitted or top-dose-only effect; inactive = flat fitted curve, though single readings scatter.
Potency is read from the fitted curve at half-maximal effect.

The subject of this experiment is Zika virus NS2B-NS3 protease. Kind of experiment: Primary screen GU AMC qHTS for Zika virus inhibitors (AID 1347154). Also: nearly all actives have a fitted effect of over 70% in size. The settings on record: Zika NS2B-NS3 unlinked protease, AMC fluorogenic substrate; series mostly up to 54.1 µM. In outline:
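Unlinked Zika NS2B hydrophilic domain/NS3 protease domain noncovalent complex (25 nM final) in 10 mM Tris-HCl pH 8.0, 0.01% Tween 20, with AMC peptide substrate. Fluorescence (ex 340, em 450 nm) change over 15 min, room temperature; percent inhibition fitted to 4-parameter Hill equation.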
In general terms: In qHTS, concentration-response curves come from the screen itself.
For `CC(=CCCC1=CCC(C2=CC(=O)OC2O)OC1O)CCC1=C(C)CCCC1(C)C` (centres undefined), the Potency result was “inactive”.

In the case of `CC=C(C)C(=O)N[C@@H](c1ccccc1)[C@@H](O)C(=O)O[C@H]1C[C@@]2(O)[C@@H](OC(=O)c3ccccc3)[C@@H]3[C@]4(OC(C)=O)CO[C@@H]4C[C@H](O)[C@@]3(C)C(=O)[C@H](OC(C)=O)C(=C1C)C2(C)C`, the Potency result is “inactive”.

`C[C@@H]1O[C@@H](O[C@@H]2C=C3CC[C@@H]4[C@@H](CC[C@]5(C)[C@H](c6ccc(=O)oc6)CC[C@@]45O)[C@@]3(C)CC2)[C@H](O)[C@H](O)[C@H]1O`: the Potency entry was “inactive”.

For the compound `CSCC[C@@H](NC(=O)[C@@H](Cc1ccccc1)NC(=O)CNC(=O)CNC(=O)[C@@H](N)Cc1ccc(O)cc1)C(=O)O`, the Potency result is “inactive”.

On to `CC[N+]1(CCOC(=O)C(O)(c2ccccc2)c2ccccc2)CCCCC1`, for which the Potency result was “inactive”.

For `COC(C)(C)CCCC(C)C/C=C/C(C)=C/C(=O)OC(C)C` (centres undefined), the Potency entry is “inactive”.

In the case of `C[C@@H]1CC[C@H]2[C@@H](C)C(=O)O[C@@H]3O[C@@]4(C)CC[C@H]1[C@]32OO4`, the Potency entry was “inactive”.

On to `CC(=Cc1csc(C)n1)[C@@H]1C[C@H]2O[C@]2(C)CCC[C@H](C)[C@@H](O)[C@@H](C)C(=O)C(C)(C)[C@@H](O)CC(=O)O1`, for which the Potency entry is “inactive”.

As to `CCCC[N+]1(C)[C@H]2CC(OC(=O)[C@H](CO)c3ccccc3)C[C@H]1[C@H]1O[C@H]12` (some centres undefined), the Potency entry is “inactive”.

On to `CCN1C[C@]2(OC(=O)c3ccccc3NC(C)=O)CC[C@H](OC)[C@@]34[C@H]5CC6[C@@H](OC)C[C@](O)(C(C[C@@H]23)[C@@H]14)[C@@]5(O)[C@@H]6OC`, for which the Potency entry is “inactive”.

In the case of `C=CCON=C(C[C@H]1O[C@@H]2O[C@]3(C)CC[C@@H]4[C@H](C)CC[C@@H]([C@H]1C)[C@@]24OO3)[C@H]1O[C@@H]2O[C@]3(C)CC[C@H]4[C@H](C)CC[C@@H]([C@@H]1C)[C@@]24OO3`, the Potency result was “inactive”.

For `O=C(O)COc1nc(Cl)c(Cl)cc1Cl`, the Potency result is “inactive”.

Regarding `C1CCC(NC2CCCCC2)CC1`, the Potency result is “inactive”.

As to `CC(O)CN1CCN(CC(=O)[O-])CCN(CC(=O)[O-])CCN(CC(=O)[O-])CC1.[Gd+3]` (centres undefined), the Potency result was “inactive”.

As for `COc1ccc(C(=O)c2c(C)n(CCN3CCOCC3)c3cc(I)ccc23)cc1`, the Potency entry was “inactive”.

Turning to `CCCCOC(=O)c1ccccc1C(=O)OCc1ccccc1`, the Potency entry is “inactive”.

In the case of `CCCCCCCCCC(CC)c1ccc(S(=O)(=O)O)cc1` (centres undefined), the Potency is 11.7 µM (active).

Turning to `Nc1ccc(Cl)cc1`, the Potency result was “inactive”.

On to `CN[C@@H](C)[C@H](O)c1ccccc1`, for which the Potency result was “inactive”.
